Consider 50 compounds from PubChem BioAssay (NCATS).

The nature of assay [1]: Primary qHTS for inhibitors of nuclear receptor binding SET domain protein 2 (NSD2) in an isogenic RCH-ACV NSD2 p.E1099K mutant (9B) (AID 1645876). A general note: In qHTS, concentration-response curves come from the screen itself.
Assay [2] is described as follows: Primary qHTS for inhibitors of nuclear receptor binding SET domain protein 2 (NSD2) in an RCH-ACV wild type WT cells (2C) (AID 1645877).

Where “and” joins values, the source holds several entries; their conditions need not be identical. Equal values may be shown once. Inconclusive results are not listed. Unmarked numbers belong to inactive results. Calls of active or inactive are those of the source. Calls follow the shape of the dose curve; as a rule, active = well fitted curve in the direction sought with a large enough effect; inconclusive = small, poorly fitted or top-dose-only effect, or another doubt; inactive = no such curve, though single readings can be large; an effect the other way counts as inactive or inconclusive.
% is scaled to controls: 0 for no effect and ±100 for the full control effect; potency is read from the fitted curve at half-maximal effect.
Also: nearly all actives have a fitted effect of over 70% in size.

With `COc1ccc(/C=C/C(=O)O[C@H]2[C@@H]3C=CO[C@@H](O[C@@H]4O[C@H](CO)[C@@H](O)[C@H](O)[C@H]4O)[C@@H]3[C@@]3(CO)O[C@@H]23)cc1O`, the Potency result in assay [1] and in assay [2] was “inactive” each time.

For the compound `Cc1c(N2C(=O)c3ccc(C(=O)O)cc3C2=O)c(=O)n(-c2ccccc2)n1C`, the Potency result in assay [1] and in assay [2] was “inactive” in each case.

Turning to `COc1cc(/C=C/C(=O)OC2[C@H](O)CC(O)(C(=O)O)C[C@H]2O)ccc1O` (stereo not given in full), the Potency result in assay [1] and in assay [2] was “inactive” each time.

Take `CC1=CC(=O)C[C@H]2[C@@H]1CC[C@@H](C)[C@]21CO[C@H](c2ccoc2)C1=O`: the Potency entry in assay [1] and in assay [2] was “inactive” in each case.

For `COc1ccc(C(O[C@@H]2O[C@H](CO)[C@@H](O)[C@H](O)[C@H]2O)C(CO)Oc2ccc(/C=C/CO)cc2OC)cc1O` (stereo not given in full), the Potency result in assay [1] and in assay [2] was “inactive” throughout.

Take `C[C@@H]1C[C@H](O[C@@H]2O[C@H](CO[C@@H]3OC[C@](O)(CO)[C@H]3O)[C@@H](O)[C@H](O)[C@H]2O)CC(C)(C)[C@H]1/C=C/[C@@H](C)O`: the Potency entry in assay [1] and in assay [2] was “inactive” throughout.

For the compound `O=C(O[C@H]1[C@@H]2C[C@@H]3OC[C@@](O)([C@H]2[C@H](O[C@@H]2O[C@H](CO)[C@@H](O)[C@H](O)[C@H]2O)O3)[C@@H]1O)c1ccccc1`, the Potency result in assay [1] and in assay [2] was “inactive” in each case.

As to `CCc1nc(C(N)=O)c(Nc2ccc(N3CCC(N4CCN(C)CC4)CC3)c(OC)c2)nc1NC1CCOCC1`, the Potency was 1.13 µM (active) and 2.63 µM (active) in assay [1]; 1.13 µM (active) and 2.63 µM (active) in assay [2].

On to `CC1CC(O)CC(C)(C)C1(O)CCO` (stereo not given), for which the Potency result in assay [1] and in assay [2] was “inactive” throughout.

As to `CC1NC(=O)C(Cc2c[nH]c3ccccc23)NC1=O` (stereo not given), the Potency result in assay [1] and in assay [2] was “inactive” in each case.

`C=C[C@H]1[C@H](O[C@@H]2O[C@H](CO)[C@@H](O)[C@H](O)[C@H]2O)OC=C2C(=O)OCC[C@]21O`: the Potency result in assay [1] and in assay [2] was “inactive” each time.

With `CC1=C2C3OC(=O)C(C)C3(O)CCC2(C)CCC1=O` (stereo not given), the Potency entry in assay [1] and in assay [2] was “inactive” each time.

Regarding `CC(=O)N[C@H]1CCN(c2ccc(C3=NOC(CN[S+](=O)([O-])C(C)C)C3)cc2F)C1` (stereo not given in full), the Potency result in assay [1] and in assay [2] was “inactive” in each case.

For `COc1ccc2c(c1)OC[C@]1(O)c3cc4c(cc3O[C@H]21)OCO4`, the Potency result in assay [1] and in assay [2] was “inactive” each time.

`CC1(CO)CC[C@]2(C(=O)O[C@@H]3O[C@H](CO)[C@@H](O)[C@H](O)[C@H]3O)CC[C@]3(C)C(=CCC4[C@@]5(C)CC[C@H](O[C@@H]6O[C@H](C(=O)O)[C@@H](O)[C@H](O)[C@H]6O)C(C)(C)C5CC[C@]43C)C2C1` (stereo not given in full): the outcome in assay [1] and in assay [2] was “inactive [at 9.23 µM]” each time.

Regarding `CC1(C)CCCC2(C)C3=C(C(=O)OC3O)C(O)CC12` (stereo not given), the Potency entry in assay [1] and in assay [2] was “inactive” throughout.

Take `COc1ccc(C(OC2OC(CO)C(O)C(O)C2O)C(C)O)cc1` (stereo not given): the Potency result in assay [1] and in assay [2] was “inactive” in each case.

Regarding `CC1(C)C(=O)N2c3ccccc3[C@]3(CC(n4cnc5ccccc5c4=O)C(=O)O3)[C@H]2N1O` (stereo not given in full), the Potency result in assay [1] and in assay [2] was “inactive” throughout.

Consider `O=C(O[C@H]1[C@@H]2C=CO[C@@H](O[C@@H]3O[C@H](CO)[C@@H](O)[C@H](O)[C@H]3O)[C@@H]2[C@@]2(CO)O[C@@H]12)c1ccc(O)cc1`, for which the Potency result in assay [1] and in assay [2] was “inactive” in each case.

In the case of `COc1cc([C@H]2OC[C@]3(OC(C)=O)[C@@H](c4ccc(O[C@@H]5O[C@H](CO)[C@@H](O)[C@H](O)[C@H]5O)c(OC)c4)OC[C@H]23)ccc1O`, the Potency result in assay [1] and in assay [2] was “inactive” in each case.

Regarding `C/C=C(\C)C(=O)OC[C@H]1O[C@H](O[C@H]2O[C@H](CO)[C@@H](OC(=O)/C(C)=C/C)[C@H](O)[C@H]2O[C@@H]2O[C@H](CO)[C@@H](O)[C@H](O)[C@H]2O)[C@H](O[C@@H]2O[C@H](CO)[C@@H](O)[C@H](O)[C@H]2O)[C@@H](O)[C@@H]1O`, the outcome in assay [1] and in assay [2] was “inactive [at 9.23 µM]” in each case.

Turning to `C=C/C=C/[C@@H]1OC[C@H](/C=C/C=C/C)[C@H]1O`, the Potency entry in assay [1] and in assay [2] was “inactive” throughout.

For `CCN[C@@H]1C[C@H](N)[C@@H](O[C@H]2OC(CN)=CC[C@H]2N)[C@H](O)[C@H]1O[C@H]1OC[C@](C)(O)[C@H](NC)[C@H]1O`, the Potency result in assay [1] and in assay [2] was “inactive” each time.

In the case of `CC(C)C(=O)O[C@@H]1[C@@H](O)[C@@H](O[C@H]2O[C@H](CO)[C@@H](O)[C@H](O)[C@H]2O)O[C@H](CO)[C@H]1O`, the Potency result in assay [1] and in assay [2] was “inactive” each time.

In the case of `CC1=C2CC3OC3(C)CCC3OC3(C)CC2OC1=O` (stereo not given), the Potency entry in assay [1] and in assay [2] was “inactive” each time.

Take `CC(C)[C@H]1CCC(CO)=C[C@@H]1/C=C(\CO)C(=O)O`: the Potency entry in assay [1] and in assay [2] was “inactive” throughout.

Turning to `C=CC(C)(CC/C=C(\C)CC/C=C(\C)CC(O)/C=C(\C)C(=O)O)O[C@@H]1O[C@H](CO)[C@@H](O)[C@H](O)[C@H]1O[C@@H]1O[C@H](CO)[C@@H](O)[C@H](O)[C@H]1O` (stereo not given in full), the Potency result in assay [1] and in assay [2] was “inactive” each time.

Take `CCOC(=O)[C@H]1O[C@@H]1C(=O)N[C@@H](CC(C)C)C(=O)NCCC(C)C`: the Potency entry in assay [1] and in assay [2] was “inactive” in each case.

For `CC(=O)O[C@@H]1C[C@]2(C)[C@@]3(CCC4[C@@]5(C)CC[C@H](O[C@@H]6O[C@H](C(=O)O)[C@@H](O)[C@H](O[C@@H]7O[C@H](CO)[C@H](O)[C@H](O)[C@H]7O[C@@H]7O[C@@H](C)[C@H](O)[C@@H](O)[C@H]7O[C@@H]7OC[C@](O)(CO)[C@H]7O)[C@H]6O[C@@H]6O[C@H](CO)[C@H](O)[C@H](O)[C@H]6O)C(C)(C)C5CC[C@]42C)O[C@@H](O)[C@]12C3CC(C)(C)[C@@H](OC(=O)/C=C/c1ccc(O)c(O)c1)[C@@H]2OC(=O)/C=C/c1ccccc1` (stereo not given in full), in assay [1], the activity change, negative = viability loss is -5.24% [at 9.23 µM]. For the same compound, the activity change, negative = cell killing in assay [2] is -4.25% [at 9.23 µM].

For the compound `COC1(CC(C)C)NC(=O)C(O)(Cc2ccccc2)NC1=O` (stereo not given), the Potency entry in assay [1] and in assay [2] was “inactive” in each case.

In the case of `C=C1CC23CC1(O)CCC2C1=CC2OC(=O)C(C)(C2O)C1C3C(=O)O` (stereo not given), the Potency entry in assay [1] and in assay [2] was “inactive” in each case.

For `O=C(O)CCc1cccc(O[C@@H]2O[C@H](CO)[C@@H](O)[C@H](O)[C@H]2O)c1O`, the Potency entry in assay [1] and in assay [2] was “inactive” throughout.

For the compound `C=C1[C@H]2CC[C@]3(O)[C@@](CC[C@@H]4[C@](C)(C(=O)O)CCC[C@]43C)(C2)[C@H]1OC(=O)/C(C)=C\C`, the Potency entry in assay [1] and in assay [2] was “inactive” in each case.

With `CC1CCC23COC(=O)C2=CC(O)CC3C1(C)CCC1=CC(=O)OC1O` (stereo not given), the Potency result in assay [1] and in assay [2] was “inactive” throughout.

Turning to `CCOc1nc2cccc(C(=O)O)c2n1Cc1ccc(-c2ccccc2-c2noc(=O)[nH]2)cc1`, the Potency result in assay [1] and in assay [2] was “inactive” throughout.

Take `C=C1C(=O)OC2CC(C)=C(C(C)CCCO[C@@H]3O[C@H](CO)[C@@H](O)[C@H](O)[C@H]3O)C(O)C12` (stereo not given in full): the Potency entry in assay [1] and in assay [2] was “inactive” in each case.

For the compound `COc1ccc2c(c1O)OC[C@H]1c3ccc(O)cc3O[C@@H]21`, the Potency entry in assay [1] and in assay [2] was “inactive” in each case.

Turning to `CC1(C)CC2C3=CCC4C5(C)CCC(OC6OC(C(=O)O)C(O)C(O)C6OC6OC(CO)C(O)C(O)C6OC6OC(CO)C(O)C(O)C6O)C(C)(CO)C5CCC4(C)C3(C)CCC2(C)C(OC2OCC(O)C(OC3OC(CO)C(O)C(O)C3O)C2O)C1O` (stereo not given), in assay [1], the activity change, negative = viability loss was -1.65% [at 9.23 µM]. Also, in assay [2], the activity change, negative = cell killing was -4.93% [at 9.23 µM].

Consider `C=CC(C)(O)CC/C=C(\C)C(=O)OC1CC2(C(=O)O)CCC3(C)C(=CCC4C5(C)CCC(OC6OC(COC7OCC(O)C(O)C7O)C(O)C(OC7OCC(O)C(O)C7O)C6OC6OC(CO)C(O)C(O)C6OC6OCC(O)C(O)C6O)C(C)(C)C5CCC43C)C2CC1(C)C` (stereo not given), for which the activity change, negative = viability loss in assay [1] is -9.57% [at 9.23 µM]. Moreover, the activity change, negative = cell killing in assay [2] was -5.78% [at 9.23 µM].

As to `CC(=O)OCC1=C[C@H](O)[C@@H]2C(C(=O)O)=CO[C@@H](O[C@@H]3O[C@H](CO)[C@@H](O)[C@H](O)[C@H]3O)[C@H]12`, the Potency entry in assay [1] and in assay [2] was “inactive” in each case.

Turning to `CC1(C)C[C@H]2C3=CCC4[C@@]5(C)CC[C@H](O[C@H]6O[C@H](C(=O)O)[C@@H](O)[C@H](O)[C@H]6O[C@H]6O[C@H](CO)[C@@H](O)[C@H](O)[C@H]6O[C@@H]6O[C@H](CO)[C@@H](O)[C@H](O)[C@H]6O)[C@](C)(CO)C5CC[C@@]4(C)[C@]3(C)CC[C@@]2(C)[C@H](O[C@@H]2OC[C@H](O)[C@H](OC3O[C@H](CO)[C@@H](O)[C@H](O)[C@H]3O)[C@H]2O)[C@@H]1O` (stereo not given in full), the outcome in assay [1] and in assay [2] was “inactive [at 9.23 µM]” each time.

For the compound `CC1CCC2(C)C(CC(O)C(O)C23CO3)C1(C)CCC1=CC(O)OC1=O` (stereo not given), the Potency entry in assay [1] and in assay [2] was “inactive” each time.

For the compound `CC1CCC2C(C)(C)C(O)CCC2(C)C12Cc1c(O)cc3c(c1O2)CN=C3N` (stereo not given), the Potency result in assay [1] and in assay [2] was “inactive” in each case.

As to `CC1(C)CC2C(C1)C1(C)CCC13OC3(CO)C2O` (stereo not given), the Potency entry in assay [1] and in assay [2] was “inactive” each time.

`CC1=CC(=O)CC(C)(CO[C@@H]2O[C@H](CO)[C@@H](O)[C@H](O)[C@H]2O)C1(O)/C=C/C(C)=C/C(=O)O` (stereo not given in full): the Potency entry in assay [1] and in assay [2] was “inactive” throughout.

On to `C/C=C(\C)C(=O)O[C@H]1[C@H](O)[C@]2(COC(C)=O)[C@H](O)C[C@]3(C)C(=CCC4[C@@]5(C)CC[C@H](O[C@@H]6O[C@H](C(=O)O)[C@@H](O[C@@H]7O[C@H](CO)[C@@H](O)[C@H](O)[C@H]7O)[C@H](O)[C@H]6O[C@@H]6O[C@H](CO)[C@@H](O)[C@H](O)[C@H]6O)[C@](C)(CO)C5CC[C@]43C)[C@@H]2CC1(C)C` (stereo not given in full), for which the activity change, negative = viability loss in assay [1] is 0.0444% [at 9.23 µM]. Further, the activity change, negative = cell killing in assay [2] was -12.8% [at 9.23 µM].

Regarding `C=CCc1ccc(O[C@@H]2O[C@H](CO[C@@H]3O[C@@H](C)[C@H](O)[C@@H](O)[C@H]3O)[C@@H](O)[C@H](O)[C@H]2O)cc1`, the Potency result in assay [1] and in assay [2] was “inactive” in each case.

Take `COc1c(C)c(OCC=C(C)C)cc2c1C(=O)NC2=O`: the Potency result in assay [1] and in assay [2] was “inactive” throughout.

`C=CCc1ccc(O[C@@H]2O[C@H](CO)[C@@H](O)[C@H](O)[C@H]2O)c(OC)c1`: the Potency result in assay [1] and in assay [2] was “inactive” each time.

`COc1cc([C@@H]2Oc3c(OC)cc(CCCO)cc3[C@@H]2CO[C@@H]2O[C@H](CO)[C@@H](O)[C@H](O)[C@H]2O)ccc1O`: the Potency result in assay [1] and in assay [2] was “inactive” each time.
